# Records with an inconclusive call do not appear. A call without a number means that no potency is given here. Values without a mark were called inactive. Activity calls are given as the source filed them. Calls come from the whole dose curve; as a rule, active = well fitted curve in the direction sought with a large enough effect; inconclusive = small, poorly fitted or top-dose-only effect, or another doubt; inactive = no such curve, though single readings can be large; an effect the other way counts as inactive or inconclusive.
# What was measured:
# NIH3T3 [1] = test: Cytotoxic Profiling of Annotated Libraries Using Quantitative High-Throughput Screening (AID 1296008); settings: Five cell lines viability, CellTiter-Glo ATP luminescence, 48-72 h; active compounds read low; note: nearly all actives have a fitted effect of over 60% in size
# In short: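 Compounds were pin-transferred onto cells and incubated 48 or 72 hr at 37 degree Celsius, 95% humidity. CellTiter-Glo was added, plates sat 10 min at room temperature, then ATP-coupled luminescence was imaged as the viability read-out.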
# MCC-13 = test: qHTS assay to identify novel small-molecules to repurpose for Merkel cell carcinoma treatment (AID 1296009); settings: MCC and control cell lines, CellTiter-Glo viability, 72 h; series mostly up to 46 µM; note: nearly all actives have a fitted effect of over 60% in size
# In short: (§1)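 Cells exposed to NPC (8-point) and MIPE (11-point) compound dilutions for 72 hr at 37 degree celsius; viability read by CellTiter-Glo luminescence, normalized to no-cell and DMSO in-plate controls.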
# MCC-26 = test: as above; settings: MCC and control cell lines, CellTiter-Glo viability, 72 h; series mostly up to 46 µM
# In short: as §1
# MKL-1 = test: as above; settings: MCC and control cell lines, CellTiter-Glo viability, 72 h; series mostly up to 46 µM
# In short: as §1
# MKL-2 = test: as above; settings: MCC and control cell lines, CellTiter-Glo viability, 72 h; series mostly up to 46 µM
# In short: as §1
# UISO = test: as above; settings: MCC and control cell lines, CellTiter-Glo viability, 72 h; series mostly up to 46 µM
# In short: as §1
# WaGa = test: as above; settings: MCC and control cell lines, CellTiter-Glo viability, 72 h; series mostly up to 46 µM
# In short: as §1
# C33A = test: Primary qHTS to identify gynecologic anti-cancer compounds using libraries of approved drugs and bioactive compounds (AID 1345084); settings: Gynecologic cancer cell panel viability, ATPlite luminescence, 48 h; series mostly up to 57.5 µM; note: nearly all actives have a fitted effect of over 55% in size; note: potency is the fitted concentration of half-maximal effect
# In short: (§2)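 In this quantitative HTS, cell killing is estimated from loss of ATP-dependent luciferase light. Cells see five compound concentrations over a 48 h exposure.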
# CAOV3 = test: as above; settings: Gynecologic cancer cell panel viability, ATPlite luminescence, 48 h; series mostly up to 57.5 µM
# In short: as §2
# CASKI = test: as above; settings: Gynecologic cancer cell panel viability, ATPlite luminescence, 48 h; series mostly up to 57.5 µM
# In short: as §2
# Es-2 = test: as above; settings: Gynecologic cancer cell panel viability, ATPlite luminescence, 48 h; series mostly up to 57.5 µM
# In short: as §2
# HeLa = test: as above; settings: Gynecologic cancer cell panel viability, ATPlite luminescence, 48 h; series mostly up to 57.5 µM
# In short: as §2
# Hek293T = test: as above; settings: Gynecologic cancer cell panel viability, ATPlite luminescence, 48 h, control line for the selectivity index; series mostly up to 57.5 µM
# In short: as §2
# JEG-3 = test: as above; settings: Gynecologic cancer cell panel viability, ATPlite luminescence, 48 h; series mostly up to 57.5 µM
# In short: as §2
# OV90 = test: as above; settings: Gynecologic cancer cell panel viability, ATPlite luminescence, 48 h; series mostly up to 57.5 µM
# In short: as §2
# PA-1 = test: as above; settings: Gynecologic cancer cell panel viability, ATPlite luminescence, 48 h; series mostly up to 57.5 µM
# In short: as §2
# SKOV3 = test: as above; settings: Gynecologic cancer cell panel viability, ATPlite luminescence, 48 h; series mostly up to 57.5 µM
# In short: as §2
# NIH3T3 [2] = test: qHTS assay to identify novel small-molecules to repurpose for Merkel cell carcinoma treatment (AID 1296009); settings: MCC and control cell lines, CellTiter-Glo viability, 72 h; at 44.8 µM (top of the series) unless noted; note: nearly all actives have a fitted effect of over 60% in size
# In short: as §1
Structure (SMILES),max response (NIH3T3 [1]),outcome (MCC-13),outcome (MCC-26),outcome (MKL-1),outcome (MKL-2),outcome (UISO),outcome (WaGa),outcome (C33A),outcome (CAOV3),outcome (CASKI),outcome (Es-2),outcome (HeLa),outcome (Hek293T),outcome (JEG-3),Potency (OV90),outcome (PA-1),outcome (SKOV3),outcome (NIH3T3 [1]),outcome (NIH3T3 [2])
CC(=O)NCc1c(I)c(NC(C)=O)c(I)c(C(=O)O)c1I,-4.33%,inactive,inactive,inactive,inactive,inactive,inactive,inactive,inactive,inactive,inactive,inactive,inactive,inactive,inactive,inactive,inactive,–,–
CN[C@@H]1[C@H](O)[C@H](NC)[C@H]2O[C@@]3(O)C(=O)C[C@@H](C)O[C@H]3O[C@@H]2[C@H]1O,2.69%,inactive,inactive,inactive,inactive,inactive,inactive,inactive,inactive,inactive,inactive,inactive,inactive,inactive,inactive,inactive,inactive,–,–
CCCCCCCC(=O)OCC(O)CO (centres undefined),-10.3%,inactive,inactive,inactive,inactive,inactive,inactive,inactive,inactive,inactive,inactive,inactive,inactive,inactive,3.55 µM (active),inactive,inactive,–,–
NS(=O)(=O)c1cc(C2(O)NC(=O)c3ccccc32)ccc1Cl (centres undefined),–,inactive,inactive,inactive,inactive,inactive,inactive,inactive,–,inactive,inactive,inactive,inactive,inactive,inactive,inactive,inactive,inactive,inactive
NC(=O)CCCCC1CCSS1 (centres undefined),-6.71%,inactive,inactive,inactive,inactive,inactive,inactive,inactive,inactive,inactive,inactive,inactive,inactive,inactive,inactive,inactive,inactive,–,–
C[N+](C)(C)CC(O)CC(=O)[O-] (centres undefined),–,inactive,inactive,inactive,inactive,inactive,inactive,inactive,inactive,inactive,inactive,inactive,inactive,inactive,inactive,inactive,inactive,inactive,inactive
CC(C)CCOC(=O)c1ccc(N(C)C)cc1,-25.1%,inactive,–,inactive,inactive,inactive,inactive,inactive,inactive,inactive,inactive,inactive,inactive,inactive,inactive,inactive,inactive,–,–
Cn1c([N+](=O)[O-])cnc1COC(N)=O,2.03%,inactive,–,inactive,inactive,inactive,inactive,inactive,inactive,inactive,inactive,inactive,inactive,inactive,inactive,inactive,inactive,–,–
CC(C)(C)C(=O)OCOC(=O)[C@@H]1N2C(=O)[C@@H](NC(=O)[C@H](N)c3ccccc3)[C@H]2SC1(C)C,-5.28%,inactive,inactive,inactive,inactive,inactive,inactive,inactive,inactive,inactive,inactive,inactive,inactive,inactive,inactive,inactive,inactive,–,–
CCCCC1(COC(=O)CCC(=O)O)C(=O)N(c2ccccc2)N(c2ccccc2)C1=O,–,inactive,inactive,inactive,inactive,inactive,inactive,inactive,inactive,inactive,inactive,inactive,inactive,inactive,inactive,inactive,inactive,inactive,inactive
Cc1cc(C)nc(NS(=O)(=O)c2ccc(N)cc2)n1,–,inactive,–,inactive,inactive,inactive,inactive,inactive,inactive,inactive,inactive,inactive,inactive,inactive,inactive,inactive,inactive,inactive,inactive
CCN(CC)CCc1nc(-c2ccccc2)no1,1.98%,inactive,inactive,inactive,inactive,inactive,inactive,inactive,inactive,inactive,inactive,inactive,inactive,inactive,inactive,inactive,inactive,–,–
CCCC(O)C(CC)CO (centres undefined),–,inactive,inactive,inactive,inactive,inactive,inactive,inactive,inactive,inactive,inactive,inactive,inactive,inactive,inactive,–,inactive,inactive,inactive
CC(=O)N(CC(O)CO)c1c(I)c(C(=O)NCC(O)CO)c(I)c(C(=O)NCC(O)CO)c1I (centres undefined),–,inactive,inactive,inactive,inactive,inactive,inactive,inactive,–,inactive,inactive,inactive,inactive,inactive,inactive,inactive,inactive,inactive,inactive
CC(C)CCCC(C)CCCC(C)CCCCC(C)CCCC(C)CCCC(C)C (centres undefined),-1.47%,inactive,inactive,inactive,inactive,inactive,inactive,inactive,inactive,inactive,inactive,inactive,inactive,inactive,inactive,inactive,inactive,–,–
O=C(O)c1ccc(OCCCOc2ccc(C(=O)O)cc2)cc1,2.41%,inactive,inactive,inactive,inactive,inactive,inactive,inactive,inactive,inactive,inactive,inactive,inactive,inactive,inactive,inactive,inactive,–,–
O=C(O)C(S)C(S)C(=O)O (centres undefined),–,inactive,–,inactive,inactive,inactive,inactive,inactive,inactive,inactive,inactive,inactive,inactive,inactive,inactive,inactive,inactive,inactive,inactive
NNc1nnc(NN)c2ccccc12,–,inactive,inactive,inactive,inactive,inactive,inactive,inactive,–,inactive,inactive,inactive,inactive,inactive,inactive,inactive,inactive,inactive,inactive
C/C=C/C(=O)N(CC)c1ccccc1C,1.85%,inactive,–,inactive,inactive,inactive,inactive,inactive,inactive,inactive,inactive,inactive,inactive,inactive,inactive,inactive,inactive,–,–
CCOC(N)=O,–,inactive,inactive,inactive,inactive,inactive,inactive,inactive,inactive,inactive,inactive,inactive,inactive,inactive,inactive,inactive,inactive,inactive,inactive
O=C(O)/C=C/c1ccc(Cn2ccnc2)cc1,–,inactive,inactive,inactive,inactive,inactive,inactive,inactive,inactive,inactive,inactive,inactive,inactive,inactive,–,inactive,inactive,inactive,inactive
Nc1ncnc(Nc2ccccc2)n1,–,inactive,inactive,inactive,inactive,inactive,inactive,inactive,inactive,inactive,inactive,inactive,inactive,inactive,–,inactive,inactive,inactive,inactive

# From PubChem BioAssay (NCATS)
